According to PubChem BioAssay AID1159580 (chemical genetic matrix, 2015):
The whole screen tested about 5,500 compounds, of which about 2,000 (36%) were called active. Not shown: some 18% with an inconclusive outcome. Rule as the data show it: active = normalized growth mostly below about 0.91 (no sharp cut-off); inconclusive = no clear call, values can overlap the other calls; inactive = mostly above about 0.92. The list shows a part of the results.

Experiment: chemical genetic growth profiling, strain panel (AID 1159580);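 also: tested at 20 µM; growth read once vehicle control cultures reached saturation at 30 °C; 1 = growth at the plate median or of vehicle wells; lower values mean less growth of the strain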
Details: growth OD

Measured: normalized growth

CC1(C)C[C@@H]2C(=O)CC[C@H]3O[C@]3(C)CC[C@H]21
inactive: S. cerevisiae deletion strains, locus YJR075W, strain HOC1, hits give low values 1.01 | S. cerevisiae deletion strains, locus YKL009W, strain mrt4, hits give low values 0.985 | S. cerevisiae deletion strains, locus YKL068W, hits give low values 0.997 | S. cerevisiae deletion strains, locus YKL085W, strain MDH1 (second series), hits give low values 0.996 | S. cerevisiae deletion strains, locus YKL085W, strain MDH1, hits give low values 0.996 | S. cerevisiae deletion strains, locus YKL160W, strain elf1, hits give low values 1.01 | S. cerevisiae deletion strains, locus YKL190W, strain CNB1, hits give low values 1.01 | S. cerevisiae deletion strains, locus YKR001C, strain vps1, hits give low values 0.994 | S. cerevisiae deletion strains, locus YKR026C, strain gcn3, hits give low values 1.02 | S. cerevisiae deletion strains, locus YKR091W, strain srl3, hits give low values 1.01 | S. cerevisiae deletion strains, locus YLL001W, strain dnm1, hits give low values 0.985 | S. cerevisiae deletion strains, locus YLL026W, hits give low values 1.01 | S. cerevisiae deletion strains, locus YLL041C, strain sdh2, hits give low values 1.01 | S. cerevisiae deletion strains, locus YLR027C, strain aat2, hits give low values 1.03 | S. cerevisiae deletion strains, locus YLR039C, strain RIC1, hits give low values 1.07 | S. cerevisiae deletion strains, locus YLR058C, strain SHM2, hits give low values 1.01 | S. cerevisiae deletion strains, locus YLR102C, strain apc9, hits give low values 0.991 | S. cerevisiae deletion strains, locus YLR113W, strain HOG1, hits give low values 0.951 | S. cerevisiae deletion strains, locus YLR221C, strain rsa3, hits give low values 1.04 | S. cerevisiae deletion strains, locus YLR258W, strain gsy2, hits give low values 0.995 | S. cerevisiae deletion strains, locus YLR262C, strain YPT6 (second series), hits give low values 1.05 | S. cerevisiae deletion strains, locus YLR262C, strain YPT6, hits give low values 1.06 | S. cerevisiae deletion strains, locus YLR268W, strain sec22, hits give low values 0.992 | S. cerevisiae deletion strains, locus YLR320W, strain mms22, hits give low values 1.04 | S. cerevisiae deletion strains, locus YLR330W, strain CHS5, hits give low values 1.01 | S. cerevisiae deletion strains, locus YLR342W, strain FKS1 (second series), hits give low values 0.987 | S. cerevisiae deletion strains, locus YLR342W, strain FKS1, hits give low values 1.01 | S. cerevisiae deletion strains, locus YLR357W, strain rsc2, hits give low values 1 | S. cerevisiae deletion strains, locus YLR370C, strain arc18, hits give low values 1.01 | S. cerevisiae deletion strains, locus YLR371W, strain rom2, hits give low values 0.998 | S. cerevisiae deletion strains, locus YLR384C, strain iki3, hits give low values 1.03 | S. cerevisiae deletion strains, locus YLR418C, strain cdc73, hits give low values 1.01 | S. cerevisiae deletion strains, locus YML016C, strain PPZ1, hits give low values 1 | S. cerevisiae deletion strains, locus YML032C, strain rad52, hits give low values 0.983 | S. cerevisiae deletion strains, locus YML120C, strain ndi1, hits give low values 0.999 | S. cerevisiae deletion strains, locus YML124C, strain tub3, hits give low values 0.995 | S. cerevisiae deletion strains, locus YMR058W, strain fet3, hits give low values 1.03 | S. cerevisiae deletion strains, locus YMR078C, strain ctf18, hits give low values 0.989 | S. cerevisiae deletion strains, locus YMR125W, strain sto1, hits give low values 1.01 | S. cerevisiae deletion strains, locus YMR129W, hits give low values 1.01 | S. cerevisiae deletion strains, locus YMR205C, strain PFK2, hits give low values 1 | S. cerevisiae deletion strains, locus YMR223W, strain ubp8, hits give low values 0.991 | S. cerevisiae deletion strains, locus YMR231W, strain pep5, hits give low values 1.02 | S. cerevisiae deletion strains, locus YMR263W, strain SAP30, hits give low values 1.02 | S. cerevisiae deletion strains, locus YMR307W, strain GAS1, hits give low values 1.01 | S. cerevisiae deletion strains, locus YNL067W, strain RPL9B, hits give low values 1.01 | S. cerevisiae deletion strains, locus YNL071W, strain lat1, hits give low values 1.01 | S. cerevisiae deletion strains, locus YNL128W, strain TEP1, hits give low values 1.02 | S. cerevisiae deletion strains, locus YNL153C, strain GIM3, hits give low values 1.02 | S. cerevisiae deletion strains, locus YNL183C, strain NPR1, hits give low values 0.905 | S. cerevisiae deletion strains, locus YNL209W, strain ssb2, hits give low values 1.01 | S. cerevisiae deletion strains, locus YNL233W, strain BNI4, hits give low values 1.02 | S. cerevisiae deletion strains, locus YNL248C, strain rpa49, hits give low values 1.04 | S. cerevisiae deletion strains, locus YNL250W, strain rad50, hits give low values 0.998 | S. cerevisiae deletion strains, locus YNL271C, strain bni1, hits give low values 0.997 | S. cerevisiae deletion strains, locus YNL298W, strain CLA4, hits give low values 0.996 | S. cerevisiae deletion strains, locus YNL307C, strain MCK1, hits give low values 0.99 | S. cerevisiae deletion strains, locus YNL322C, strain KRE1 (second series), hits give low values 1 | S. cerevisiae deletion strains, locus YNL322C, strain KRE1, hits give low values 1.01 | S. cerevisiae deletion strains, locus YNR049C, strain mso1, hits give low values 1.02 | S. cerevisiae deletion strains, locus YNR052C, strain pop2, hits give low values 0.999 | S. cerevisiae deletion strains, locus YOL006C, strain TOP1, hits give low values 1.07 | S. cerevisiae deletion strains, locus YOL012C, strain htz1 1.57 | S. cerevisiae deletion strains, locus YOL147C, strain pex11, hits give low values 0.997 | S. cerevisiae deletion strains, locus YOR001W, strain rrp6, hits give low values 1.02 | S. cerevisiae deletion strains, locus YOR061W, strain CKA2, hits give low values 1.01 | S. cerevisiae deletion strains, locus YOR069W, strain VPS5, hits give low values 1 | S. cerevisiae deletion strains, locus YOR070C, strain gyp1, hits give low values 1.02 | S. cerevisiae deletion strains, locus YOR080W, strain dia2, hits give low values 1.03 | S. cerevisiae deletion strains, locus YOR083W, strain WHI5, hits give low values 1.01 | S. cerevisiae deletion strains, locus YOR106W, strain vam3, hits give low values 0.995 | S. cerevisiae deletion strains, locus YOR136W, strain idh2, hits give low values 0.996 | S. cerevisiae deletion strains, locus YOR144C, strain elg1, hits give low values 0.995 | S. cerevisiae deletion strains, locus YOR184W, strain ser1, hits give low values 0.962 | S. cerevisiae deletion strains, locus YOR231W, strain MKK1, hits give low values 0.947 | S. cerevisiae deletion strains, locus YOR265W, strain rbl2, hits give low values 1.03 | S. cerevisiae deletion strains, locus YOR270C, strain vph1, hits give low values 1.07 | S. cerevisiae deletion strains, locus YOR290C, strain snf2, hits give low values 0.995 | S. cerevisiae deletion strains, locus YOR316C, strain cot1, hits give low values 0.992 | S. cerevisiae deletion strains, locus YPL051W, strain arl3, hits give low values 1 | S. cerevisiae deletion strains, locus YPL055C, strain LGE1, hits give low values 1.04 | S. cerevisiae deletion strains, locus YPL078C, strain atp4, hits give low values 0.992 | S. cerevisiae deletion strains, locus YPL106C, strain sse1, hits give low values 0.984 | S. cerevisiae deletion strains, locus YPL240C, strain hsp82, hits give low values 1.02 | S. cerevisiae deletion strains, locus YPL241C, strain CIN2, hits give low values 1.01 | S. cerevisiae deletion strains, locus YPL256C, strain CLN2, hits give low values 0.983 | S. cerevisiae deletion strains, locus YPR119W, strain clb2, hits give low values 0.992 | S. cerevisiae deletion strains, locus YPR141C, strain kar3, hits give low values 0.991 | S. cerevisiae deletion strains, locus YPR163C, strain tif3, hits give low values 0.998 | S. cerevisiae deletion strains, locus YPR167C, strain met16, hits give low values 0.995 | S. cerevisiae deletion strains, strain wtn01, hits give low values 0.989 | S. cerevisiae strains, strain wild type, hits give low values 1.01
